From PubChem
Hits are enriched below; roughly 4% of the tested compounds scored in any of these assays.
GDH-TPI counter – counter-screen for M. tuberculosis FBA inhibitors: GDH-TPI coupled enzymes; GDH-TPI coupled enzyme counterscreen, NADH absorbance; 360,000 tested, 1.2% active; inhibition, % at 4.8 µM; AID 588335; in the data active = inhibition above about 30%;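 also: 0% = DMSO wells and 100% = wells lacking the enzyme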
Rv3671c inh – inhibits the M. tuberculosis serine protease Rv3671c; 320,000 tested, 0.048% active; AID 2606; P9WHR9; inhibition, % at 5.96 µM; in the data active = inhibition above about 38%;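 also: extracellular domain of Rv3671c used as enzyme; 0% = enzyme with DMSO and 100% = no enzyme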
Target sequence (P9WHR9 whole entry, looked up, the tested form may be a part): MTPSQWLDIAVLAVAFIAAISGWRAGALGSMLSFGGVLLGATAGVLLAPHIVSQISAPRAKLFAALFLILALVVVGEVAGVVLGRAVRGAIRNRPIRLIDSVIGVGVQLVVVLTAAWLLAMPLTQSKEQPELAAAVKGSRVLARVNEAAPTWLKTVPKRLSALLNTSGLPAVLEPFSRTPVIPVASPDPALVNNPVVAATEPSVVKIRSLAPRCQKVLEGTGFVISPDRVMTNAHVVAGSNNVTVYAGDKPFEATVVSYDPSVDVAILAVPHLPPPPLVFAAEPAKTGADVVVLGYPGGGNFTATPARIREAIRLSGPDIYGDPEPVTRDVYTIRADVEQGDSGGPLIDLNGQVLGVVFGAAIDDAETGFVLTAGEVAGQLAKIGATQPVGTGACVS
Mtb betalactam – beta-lactam sensitization of Mtb H37Rv; M. tuberculosis H37Rv growth with meropenem, percent inhibition; inhibition, % at 25 µM; 330,000 tested, 0.27% active; call rule not given here;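 also: growth measured after seven days incubation then overnight dye step; 0% = bacteria only wells and 100% = bacteria with antibiotic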
RecA intein inh – Mtb RecA intein splicing inhibition; cell-free RecA intein splicing, fluorescence; inhibition, % (concentration not given with the values); 290,000 tested, 0.75% active; AID 2221; in the data active = inhibition above about 30%; inconclusive = no clear call, values can overlap the other calls;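 also: 0% = vehicle wells and 100% = reference inhibitor control wells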
FBA Mtb inh – Mtb fructose-bisphosphate aldolase inhibition; P9WQA3; purified M. tuberculosis FBA, fluorescence read-out; inhibition, % at 1 µM; 360,000 tested, 2.3% active; in the data active = inhibition above about 27%;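 also: 0% = vehicle and 100% = reference inhibitor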
Mtb UGM inh – inhibitors of M. tuberculosis UDP-galactopyranose mutase | P9WIQ1 | purified UGM, fluorescence polarization probe displacement | inhibition, % at 10 µM | 320,000 tested, 0.06% active; in the data active = inhibition above about 10%, passing the limit was not always enough; inconclusive = no clear call, values can overlap the other calls
Starred values were filed as active, the others as inactive; i = inactive; ? = inconclusive; nt = not tested or not shown; + = active, no number.

SMILES | GDH-TPI counter | Rv3671c inh | Mtb betalactam | RecA intein inh | FBA Mtb inh | Mtb UGM inh
COc1ccc(NC(=O)c2csc(C)c2)cc1OC | 4 | -5 | -19 | -2 | 7 | 1
CC(=O)O[C@@H]1C[C@@]2(C)[C@@H](CC[C@H]2[C@@H](C)/C=C\CC(C)C)C2=C[C@@H](O)[C@@]3(O)C[C@@H](O)[C@H](O)C[C@]3(CO)[C@]21O | -6 | nt | nt | nt | 2 | nt
Cc1ccc2[nH]c3c(=S)nc[nH]c3c2c1 | 26 | -8 | -9 | -1 | 0 | 3
CN(C)c1ccc(C=NC(CO)C(O)c2ccc([N+](=O)[O-])cc2)cc1 (stereo unspecified) | 38* | 0 | -2 | -3 | -7 | 3
CC1(C)CC(N2CCCC2)=CC(=[N+]2CCCCC2)C1 | 29 | -9 | -8 | 2 | -2 | 0
CCOC(=O)c1sc(N(Cc2ccccc2)C(=O)COC(=O)c2ccccc2O)nc1C | 0 | 6 | 8 | -2 | 0 | 1
CSC1=NC=C(C#N)C2=NC(c3c(Cl)cccc3Cl)NN12 (stereo unspecified) | nt | nt | nt | nt | 3 | nt
Cn1c(=O)c2cc(NC(=O)NCCc3ccccc3)ccc2n1Cc1ccc(F)cc1 | -6 | nt | nt | nt | 186* | nt
CCNC(=S)NNC(=O)c1cc(-c2cccc(OC)c2)nc2ccccc12 | 0 | 9 | 5 | 1 | -1 | 1
COc1cc(C2C(C#N)=C(N)Oc3n[nH]c(-c4cccs4)c32)cc(OC)c1O (stereo unspecified) | 11 | -8 | -4 | 11 | -9 | 0
COc1ccc(C(C)(O)c2nc(-c3cccc(C(F)(F)F)c3)cs2)cc1 (stereo unspecified) | 6 | nt | nt | nt | -5 | nt
O=C(N/C(=C/c1ccc(Cl)cc1)c1nc2ccccc2[nH]1)c1ccco1 | 42* | 1 | -1 | 3 | 4 | -1
CCn1c(CNC(=O)c2ccccc2OC)nnc1SCC(=O)c1ccc(F)cc1 | -1 | 8 | 5 | 0 | -5 | 0
C/C(=N\NC(=O)CCn1nnc2ccccc21)c1ccco1 | 27 | -1 | -6 | 2 | 2 | 1
Cc1nc2ccccc2c(=O)n1/N=C/c1ccc(N(C)C)cc1 | 41* | 0 | 2 | 4 | 0 | -2
O=S(=O)(Nc1ccc(-c2cnco2)cc1)c1ccccc1 | -6 | -8 | -7 | 1 | 0 | -1
C=CCSc1nc(N)c(C(=O)Nc2ccccc2OC)cc1C(=O)Nc1ccccc1 | 37* | -3 | 1 | 5 | 3 | 0
Oc1ccc(/C=N\Nc2nncc(-c3ccccc3)n2)cc1 | 40* | 7 | 58 | -13 | -2 | 0
CCCCNC(=O)c1cc2c(=O)n3cccc(C)c3nc2n(Cc2ccccc2)c1=N | 1 | -4 | 76 | i | 150* | -1
CCN(CC)c1ccc(C=Nc2ccc(C)cc2)c(O)c1 | 45* | -1 | 56 | nt | -2 | 0
CCCCC1SC(N)=NC1=O (stereo unspecified) | 6 | nt | nt | nt | 2 | nt
CCCCn1c2nc3ccccc3nc2c2c(=O)n(-c3ccccc3)cnc21 | 9 | 0 | -4 | 1 | 9 | 3
O=C1OCCN1C(=O)[C@H]1[C@H](c2ccc(F)cc2)C(c2cccc(Cl)c2)=NN1c1ccccc1 | 5 | nt | nt | nt | 26 | nt
O=C(c1ccco1)n1c(=S)nc2ccccn21 | 52* | 0 | -2 | 1 | -4 | -4
c1ccc(-c2nc(Sc3ncnc4c3cnn4-c3ccccc3)n[nH]2)cc1 | nt | 4 | 93 | 32* | nt | 4
SMILES | GDH-TPI counter | Rv3671c inh | Mtb betalactam | RecA intein inh | FBA Mtb inh | Mtb UGM inh
COc1ccc(-c2cc(C(=O)N3CCN(c4cccc(C)c4C)CC3)c3ccccc3n2)cc1OC | -4 | -20 | 84 | 10 | 8 | 0
CCOc1ccc(-c2nc(C#N)c(N3CCOCC3)o2)cc1 | 13 | -5 | -2 | 1 | 175* | -1
COc1ccc(NC(=O)CN2C(=O)COc3ccc(C)cc32)cc1 | 13 | -1 | -10 | -1 | 3 | 0
CCc1nnc(NC(=O)CCC(=O)N2CCC(Cc3ccccc3)CC2)s1 | -3 | 2 | 4 | 1 | 0 | -2
COc1cccc(/C(C)=N/Nc2ccc(S(=O)(=O)N3CCCCC3)cn2)c1 | 23 | -10 | 8 | nt | -2 | 1
COc1ccc(C=NNC(=S)Nc2ccc(F)cc2)cc1OC | 69* | nt | nt | nt | 1 | nt
COc1ccc(CCNC(=O)Nc2ccc3c(c2)c(=O)n(C)n3Cc2ccc(F)cc2)cc1OC | 10 | nt | nt | nt | 118* | nt
COC(=O)Nc1nnc(/C=C/c2ccccc2)s1 | 24 | 0 | 2 | -7 | + | 0
COc1ccc(C(=O)C2CCCN(Cc3ccc4nonc4c3)C2)cc1OC (stereo unspecified) | 11 | 0 | 4 | 3 | -7 | 1
O=C(Oc1ccc2c3c(c(=O)oc2c1)CCCC3)c1ccco1 | -6 | 3 | 2 | 10 | 99* | 0
COc1cc(C)c(NC(=O)Cc2ccsc2)cc1OC | 7 | -8 | -2 | -5 | -4 | -1
COc1ccc(-c2ccc3c(c2)CN(C(=O)C(C)(C)C)Cc2cnnn2-3)cc1 | nt | nt | nt | nt | 140* | nt
CCc1ccc(Nc2ncc3c(n2)CC(C)CC3=O)cc1 (stereo unspecified) | 1 | 6 | -5 | -2 | -1 | 1
COc1ccccc1/C=C/C=N/NC(=O)c1cc(-c2ccco2)[nH]n1 | 32* | -11 | 88 | 10 | -1 | 2
O=[N+]([O-])c1ccc(-c2cc(-c3ccc(Cl)cc3)n[nH]2)cc1 | 27 | -19 | 2 | 3 | -1 | 0
COc1cc(OC)cc(-c2c(C#Cc3ccsc3)c3cc(-c4ccc5[nH]ccc5c4)ccc3n2C)c1 | 44* | -3 | -1 | nt | 12 | 2
COc1cccc2c1C(=O)c1c(O)c3c(c(O)c1C2=O)C[C@@](O)(C(=O)CO)C[C@@H]3O[C@H]1C[C@H](N)[C@H](O)[C@H](C)O1 | 8 | 30 | 97 | -8 | -8 | 40*
O=C(/C=C/c1cn(-c2ccccc2)nc1-c1cccnc1)N1CCCC1 | 3 | nt | nt | -1 | 1 | nt
CCOC(=O)c1[nH]c2ccc(OC)cc2c1C | 7 | 1 | 6 | 0 | 24 | 3
CC1CN(S(=O)(=O)c2ccc(C(=O)Nc3nccs3)cc2)CC(C)O1 (stereo unspecified) | 43* | -2 | -7 | 1 | 2 | -4
COc1ccc(CCNC(=O)CSc2ccc3nnc(CCNC(=O)c4ccccc4)n3n2)cc1OC | -10 | 3 | 0 | 3 | -4 | -1
COc1ccc(NC(=O)c2ccc(-c3ccc(C(C)=O)cc3)o2)cn1 | 32* | -8 | 6 | nt | 19 | 3
CC(C)(C)OC(=O)c1c(N)n(Cc2ccco2)c2nc3ccccc3nc12 | 16 | -55 | 2 | -10 | 114* | 2
O=C(Nc1cccc2ccccc12)ON=C1CCCCC1 | -4 | nt | nt | nt | 116* | nt
CC1(C)Cc2c(sc3nc[nH]c(=O)c23)CO1 | 9 | -6 | -4 | -4 | 3 | 2
CC1(C)CC(=O)C(C(C#Cc2ccccc2)C2=C(O)CC(C)(C)CC2=O)=C(O)C1 | 11 | 6 | 4 | 1 | 2 | 1
CNC(=O)c1cc2c(s1)-c1ccccc1CC2 | 17 | -1 | 3 | 1 | + | -2
CCCCNC(=O)N(O)C1N(/N=C/c2ccco2)C(=S)SC1(C)C (stereo unspecified) | 44* | 1 | 0 | nt | -2 | -1
